PPC-1+TRAIL kill: kills PPC-1 cancer cells in the presence of TRAIL; PPC-1 cells + TRAIL, ATPLite viability luminescence; 220,000 compounds, 0.41% hits; cell killing (% activity), % at 4 µM or 5 µM; AID 1443;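 active = cell killing above 50% in the first pass at 4 µM, then a duplicate retest at 5 µM averaging 50% or more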
C8 TRAIL sens: sensitizes caspase-8 expressing cells to TRAIL; NB7+C8 cells + TRAIL, ATPlite viability luminescence; inhibition (viability loss, TRAIL sensitization), % at 10 µM; 360,000 compounds, 1% hits; AID 624354;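 active = compounds causing at least 50% loss of cell viability in the single-dose screen, relative to plate controls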
HIF-2a inh: blocks HIF-2a reporter activity | 786-0 RCC cells HIF-2a reporter, luciferase luminescence, overnight | inhibition, % at 18.8 µM | 360,000 compounds, 0.72% hits | AID 624352;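 active = inhibition of the luminescence signal of 40% or more relative to plate controls, in a single-dose primary screen at 18.75 µM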
Peg3 prom inh: Peg3 promoter activity inhibition | inhibition, % at 20 µM | AID 588405 | 360,000 compounds, 1.7% hits | HeLa PEG-Prom luciferase reporter, luminescence, overnight;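 active = inhibition of at least 50% at 20 µM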
CF NFkB block: inhibitors of cystic fibrosis induced NF-kB | KKLEB NF-kB-GFP reporter, PAF-induced, GFP fluorescence overnight | AID 588850 | 360,000 compounds, 0.86% hits | inhibition, % at 5 µM;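 active = at least 50% inhibition at 5 µM, scaled per plate between neutral and stimulator controls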;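 also: PAF is a Pseudomonas aeruginosa culture filtrate used as stimulus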
KKLEB cytotox: CF airway cell cytotoxicity counter-screen. KKLEB CF airway cells viability, ATPlite luminescence, overnight; active compounds read low; cells stimulated with P. aeruginosa culture filtrate. activity change (cytotoxicity), % at 5 µM. 360,000 compounds, 0.36% hits;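 active = corrected activity change at or below -50% at 5 µM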
A number is an active result; 0 = inactive; - = no result given. Rows were chosen to be rich in hits. Some 3.1% of all compounds tested hit in one or more screens of this group.

SMILES | PPC-1+TRAIL kill | C8 TRAIL sens | HIF-2a inh | Peg3 prom inh | CF NFkB block | KKLEB cytotox
COC(=O)c1csc(C2OC(CO)C(O)C2O)n1 (stereo not drawn) | - | 0 | 0 | 0 | 0 | 0
O=C(CSc1nnc(NC(=O)c2c(F)cccc2F)s1)Nc1ccc(F)cc1 | - | 0 | 0 | 0 | 0 | 0
COc1ccc2c(c1)C(=O)N(c1ccccc1OC)C(=O)C2(C)C | 0 | 0 | 0 | 0 | 0 | 0
CN(C(=O)c1cccc(NC(=O)Cc2ccc(NC(=O)C3CCCN(C(=O)C4CC4)C3)cc2)c1)C1CCCCC1 (stereo not drawn) | - | 0 | 0 | 0 | 0 | 0
CC(C)N(C(=O)COC(=O)c1ccccc1C(=O)c1ccc(Cl)c([N+](=O)[O-])c1)C(C)C | 0 | 0 | 0 | 74 | 0 | 0
CC(=O)n1cc(CO)c2ccccc21 | - | 0 | 0 | 0 | 0 | 0
Cc1ccc(/C=N/NC(=O)c2cccc(S(=O)(=O)N3CCOCC3)c2)o1 | 0 | 0 | 0 | 110 | 0 | 0
Cc1ccc(NC(=O)CSc2nnc(-c3cc(C)[nH]n3)n2N)c(C)c1 | - | 0 | 0 | 0 | 0 | 0
O=C(CSc1nnc(-c2ccc(O)cc2)o1)Nc1cccc(O)c1 | - | 47.8 | 0 | 0 | 0 | 0
O=C(Nc1nc(-c2ccccn2)cs1)c1ncc(Cl)c(Cl)c1Cl | 0 | 0 | 0 | 68.7 | 0 | 0
COc1cc2c(cc1N/C=C(\C#N)c1nc(-c3ccccc3)cs1)oc1ccccc12 | - | 0 | 0 | 61.0 | 0 | 0
Nc1cc(C(=O)OCC(=O)NNC(=O)c2cccs2)ccc1Cl | - | 0 | 0 | 0 | 0 | 0
Cc1nnc(NC(=O)C2CC(=O)N(C(C)c3ccccc3)C2)s1 (stereo not drawn) | - | 0 | 0 | 0 | 0 | 0
CN(C)CCCN(C(=O)c1ccc(Br)s1)c1nc2cc3c(cc2s1)OCO3 | 0 | 0 | 0 | 59 | 0 | 0
Cc1ccc(S(=O)(=O)Nc2ccc(Br)cc2C(NCC(=O)O)c2ccccc2)cc1 (stereo not drawn) | 0 | 0 | 0 | 0 | 0 | 0
COc1ccc(C(C)NCCC(c2ccc(OC(C)C)cc2)c2ccccc2OC)cc1 (stereo not drawn) | - | 0 | 0 | 104 | 0 | 0
Cc1cc(C)c2cc(C#N)c(NCCNC(=O)c3cccnc3)nc2c1 | - | 0 | 0 | - | - | -
CC(C)c1ccc(/C=C/c2ccc(=O)n(C)n2)cc1 | 0 | 62 | 0 | 0 | 0 | 0
COCCN(C(=O)COC(=O)C1CCCCC1)c1c(N)n(Cc2ccccc2)c(=O)[nH]c1=O | - | 0 | 0 | 0 | 0 | 0
O=C1c2c(Br)c(Br)c(Br)c(Br)c2C(=O)N1c1ccccn1 | - | 0 | 0 | 52 | 0 | 0
CC(=O)NC(c1ccc(F)c(F)c1)c1nc(-c2ccccc2)cs1 (stereo not drawn) | - | 0 | 0 | 0 | 0 | 0
CC1(C)Oc2ccc(C(=O)Nc3ccccc3)cc2N(CC#N)C1=O | - | 0 | 0 | 0 | 0 | 0
CCc1ccc(Nc2nnc(SCC(=O)Nc3cccc(S(=O)(=O)NC4=NCCCCC4)c3)s2)cc1 | 51 | 64 | 0 | 0 | 0 | 0
Oc1ccc(/C=N/N2CCN(C3c4ccccc4-c4ccccc43)CC2)cc1O | 0 | 58 | 0 | 0 | 0 | 0
COc1cc(OC)c2c(-c3ccccc3)cc(=O)oc2c1C(CCN1CCCCC1)c1ccc2c(c1)OCO2 (stereo not drawn) | 0 | 0 | 0 | 102 | 0 | 0
SMILES | PPC-1+TRAIL kill | C8 TRAIL sens | HIF-2a inh | Peg3 prom inh | CF NFkB block | KKLEB cytotox
COc1ccc(-c2csc(C)n2)cc1OC | 0 | 0 | 0 | 0 | 0 | 0
CSc1ccc(/C=C/c2ccc3cccc(O)c3n2)cc1 | 0 | 53 | 0 | 0 | 0 | 0
COc1ccc(-c2cc(C(F)(F)F)nc(N3CCN(Cc4ccccc4)CC3)n2)cc1OC | 0 | 0 | 0 | 0 | 0 | 0
CCN(Cc1ccccc1)S(=O)(=O)c1ccc(C(=O)N(CCCN(C)C)c2nc3c(C)c(C)ccc3s2)cc1 | - | 0 | 0 | 93 | 0 | 0
c1ccc(CNc2c(-c3cccc(SC4CCCCC4)c3)nc3ccccn23)cc1 | - | 0 | 0 | 86 | 0 | 0
O=C(COC(=O)COc1ccc(Cl)cc1)NC1CC1 | - | 0 | 0 | 0 | 0 | 0
Cc1onc(C(=O)N2CCC(Cc3ccccc3)CC2)c1[N+](=O)[O-] | - | 92 | 0 | 0 | 0 | 0
CCOc1cc(/C=N/NC(=O)COc2ccc(C)cc2)ccc1OC(=O)c1cccs1 | 0 | 0 | 0 | 0 | 0 | 0
CSc1ccc(C(=O)/C=C/c2ccc(N)cc2)cc1 | 0 | 54.5 | 0 | 0 | 0 | 0
CC1=C(C(=O)Nc2ccccc2C(=O)NCCCOC(C)C)SCCO1 | - | 0 | 0 | 0 | 0 | 0
CC(C)(C)c1ccc(Oc2ccc(N)cn2)cc1 | 0 | 0 | 77.2 | 0 | 0 | 0
CC(C)=CCc1cc([C@@H]2COc3c(ccc4c3C=CC(C)(C)O4)C2)c(O)cc1O | - | 0 | 0 | 83.8 | 0 | 0
Cn1c(=O)c2c(nc(NCc3ccc4c(c3)OCO4)n2Cc2ccccc2)n(C)c1=O | 0 | 0 | 0 | 0 | 0 | 0
COc1cc(C(=O)Nc2ccc3c(c2)Cc2cc(NC(=O)c4cc(OC)c(OC)c(OC)c4)ccc2-3)cc(OC)c1OC | 0 | 0 | 0 | 0 | 68 | -77
CCN(CC)c1ccc(/C=N/Nc2nc(C)cc(=O)[nH]2)c(O)c1 | 58 | 0 | 0 | 0 | 0 | 0
O=C(NCc1ccccn1)c1cc(-c2ccccc2)nc2ccccc12 | 0 | 0 | 0 | 0 | 0 | 0
Cn1ccsc1=NC(=O)c1ccc(S(C)(=O)=O)c([N+](=O)[O-])c1 | - | 0 | 0 | 78 | 0 | 0
COC(=O)C(CCSC)NC(=O)c1cn(-c2ccc(OC)cc2)c(=O)c2ccccc12 (stereo not drawn) | - | 0 | 0 | 0 | 0 | 0
COCCNC(=O)C1(C)CCCN(CC(=O)c2ccc(OC)cc2)C1 (stereo not drawn) | - | 0 | 0 | 0 | 0 | 0
Cc1ccc(NC(=O)CSc2nc3c([nH]c4ccccc43)c(=O)n2C)cc1 | 0 | 0 | 0 | 54.1 | 0 | 0
COc1cc2c(cc1NC(=O)c1cc(-c3cccnc3)nc3ccc(C)cc13)oc1ccccc12 | 0 | 0 | 0 | 63.3 | 0 | 0
COC(=O)C1=C(CS(=O)(=O)c2ccc(OC)c(OC)c2)NC(=O)NC1c1ccc(O)c(OC)c1 (stereo not drawn) | - | 0 | 0 | 0 | 0 | 0
N#Cc1cccnc1N1CCN(C(=O)c2cccc3c2C(=O)c2ccc(Cl)cc2S3(=O)=O)CC1 | - | 78 | 0 | 0 | 0 | 0
CCN(CC)Cc1cc(Nc2c3ccccc3nc3c4ccccc4n(C)c23)cc(CN(CC)CC)c1O | - | 0 | 0 | 102 | 0 | 0
CO[C@@]12[C@@H]3N[C@@H]3CN1C1=C(C(=O)C(N)=C(C)C1=O)[C@@H]2COC(N)=O | - | 0 | 0 | 60 | 0 | 0
COc1ccc(CC(N)c2csc(Nc3cc(NCc4ccco4)ncn3)n2)cc1 (stereo not drawn) | - | 0 | 0 | 0 | 0 | 0
